# Experimental data as given in PubChem BioAssay (NCATS).
# Records with an inconclusive call do not appear. A call without a number means that no potency is given here. Active and inactive are the calls of the source. Calls come from the whole dose curve; as a rule, active = well fitted inhibition curve with a large enough effect; inconclusive = small, poorly fitted or top-dose-only effect; inactive = flat fitted curve, though single readings scatter.
# System: AS120
# Assay: qHTS profiling for inhibitors of Plasmodium falciparum proliferation (AID 504749); note: nearly all actives have a fitted effect of over 60% in size
# Conditions: P. falciparum in erythrocytes, SYBR Green DNA, 72 h; series mostly up to 28.7 µM
# Procedure, shortened: (§1)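 Three-day growth assay of blood-stage parasites in erythrocytes (0.3% parasitemia, 2.5% hematocrit) at 37 C, 5% CO2, quantified by SYBR Green DNA staining after overnight detergent lysis.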
# Potency is the fitted concentration of half-maximal effect.
row,SMILES,Potency
1,COc1cc([C@@H]2c3cc4c(cc3[C@H](O)[C@H]3COC(=O)[C@H]23)OCO4)cc(OC)c1OC,5.01 µM (active)
2,CC1=CC(=O)c2ccccc2C1=O,inactive
3,Nc1[nH]c(=O)ncc1F,inactive
4,Nc1nc(N)c2nc(CNc3ccc(C(=O)NC(CCC(=O)O)C(=O)O)cc3)cnc2n1 (configuration not stated),inactive
5,COC(=O)Nc1nc2ccc(C(=O)c3ccccc3)cc2[nH]1,inactive
6,Nc1nc(N)nc(-c2cc(Cl)ccc2Cl)n1,inactive
7,CC(C)(Sc1cc(C(C)(C)C)c(O)c(C(C)(C)C)c1)Sc1cc(C(C)(C)C)c(O)c(C(C)(C)C)c1,inactive
8,COc1ccc(-c2ccc3cc(C(=O)O)ccc3c2)cc1C12CC3CC(CC(C3)C1)C2,inactive
9,NCCCC(O)(P(=O)(O)O)P(=O)(O)O,inactive
10,COC(=O)Nc1nc2ccc(Sc3ccccc3)cc2[nH]1,inactive
11,CCc1cc(C(N)=S)ccn1,inactive

# System: ATS189
# Assay: as above
# Conditions: P. falciparum in erythrocytes, SYBR Green DNA, 72 h; series mostly up to 28.7 µM
# Procedure, shortened: as §1
row,SMILES,Potency
1,C[C@@H](NCCCc1cccc(C(F)(F)F)c1)c1cccc2ccccc12,7.08 µM (active)
2,COc1cc(NCc2ccc3nc(N)nc(N)c3c2C)cc(OC)c1OC,0.282 µM (active)
3,NC(N)=NC(N)=NCCc1ccccc1,inactive
4,CNNCc1ccc(C(=O)NC(C)C)cc1,inactive
5,OC(Cn1cncn1)(Cn1cncn1)c1ccc(F)cc1F,inactive
6,O=c1cc(O)c(Cl)c[nH]1,inactive
7,C1CCC(C(CC2CCCCN2)C2CCCCC2)CC1 (configuration not stated),11.2 µM (active)
8,CC(C)NCC(O)c1ccc(NS(C)(=O)=O)cc1 (configuration not stated),inactive
9,Cc1cccc(N(C)C(=S)Oc2ccc3ccccc3c2)c1,inactive
10,CC(=O)Oc1ccccc1C(=O)Nc1ncc([N+](=O)[O-])s1,inactive
11,CC[C@H](C)C(=O)O[C@H]1C[C@@H](C)C=C2C=C[C@H](C)[C@H](CC[C@@H]3C[C@@H](O)CC(=O)O3)[C@H]21,inactive
12,CC(C)OC(=O)C(C(=O)OC(C)C)=C1SC=CS1,inactive
13,O=S(=O)(O)CCS,inactive
14,Cc1nnc(NS(=O)(=O)c2ccc(N)cc2)s1,inactive
15,CNC1CCCN(c2c(F)cc3c(=O)c(C(=O)O)cn(C4CC4)c3c2OC)C1 (configuration not stated),inactive
16,S=P(N1CC1)(N1CC1)N1CC1,inactive

row,SMILES,Potency
1,COc1cc2c(Nc3ccc(Br)cc3F)ncnc2cc1OCC1CCN(C)CC1,5.01 µM (active)
2,N=C(N)c1ccc(OCCCCCOc2ccc(C(=N)N)cc2)cc1,1.41 µM (active)
3,O=C(O)c1cn(C2CC2)c2cc(N3CCNCC3)c(F)cc2c1=O,inactive
4,CCCc1nc(C)c2c(=O)[nH]c(-c3cc(S(=O)(=O)N4CCN(CC)CC4)ccc3OCC)nn12,inactive
5,COc1cc([C@@H]2c3cc4c(cc3[C@H](O)[C@H]3COC(=O)[C@H]23)OCO4)cc(OC)c1OC,3.55 µM (active)
6,CC1=CC(=O)c2ccccc2C1=O,inactive
7,Nc1[nH]c(=O)ncc1F,inactive
8,Nc1nc(N)c2nc(CNc3ccc(C(=O)NC(CCC(=O)O)C(=O)O)cc3)cnc2n1 (configuration not stated),inactive
9,COC(=O)Nc1nc2ccc(C(=O)c3ccccc3)cc2[nH]1,inactive
10,Nc1nc(N)nc(-c2cc(Cl)ccc2Cl)n1,inactive
11,CC(C)(Sc1cc(C(C)(C)C)c(O)c(C(C)(C)C)c1)Sc1cc(C(C)(C)C)c(O)c(C(C)(C)C)c1,inactive
12,COc1ccc(-c2ccc3cc(C(=O)O)ccc3c2)cc1C12CC3CC(CC(C3)C1)C2,inactive
13,NCCCC(O)(P(=O)(O)O)P(=O)(O)O,inactive
14,COC(=O)Nc1nc2ccc(Sc3ccccc3)cc2[nH]1,inactive
15,CCc1cc(C(N)=S)ccn1,inactive

# System: ATS95
# Assay: as above
# Conditions: P. falciparum in erythrocytes, SYBR Green DNA, 72 h; series mostly up to 28.7 µM
# Procedure, shortened: as §1
row,SMILES,Potency
1,C[C@@H](NCCCc1cccc(C(F)(F)F)c1)c1cccc2ccccc12,7.08 µM (active)
2,COc1cc(NCc2ccc3nc(N)nc(N)c3c2C)cc(OC)c1OC,0.631 µM (active)
3,NC(N)=NC(N)=NCCc1ccccc1,inactive
4,CNNCc1ccc(C(=O)NC(C)C)cc1,inactive
5,OC(Cn1cncn1)(Cn1cncn1)c1ccc(F)cc1F,inactive
6,CCOC(=O)c1ccc(C#Cc2ccc3c(c2)C(C)(C)CCS3)nc1,inactive
7,O=c1cc(O)c(Cl)c[nH]1,inactive
8,C1CCC(C(CC2CCCCN2)C2CCCCC2)CC1 (configuration not stated),11.2 µM (active)
9,CC(C)NCC(O)c1ccc(NS(C)(=O)=O)cc1 (configuration not stated),inactive
10,Cc1cccc(N(C)C(=S)Oc2ccc3ccccc3c2)c1,inactive
11,CC(=O)Oc1ccccc1C(=O)Nc1ncc([N+](=O)[O-])s1,inactive
12,CC[C@H](C)C(=O)O[C@H]1C[C@@H](C)C=C2C=C[C@H](C)[C@H](CC[C@@H]3C[C@@H](O)CC(=O)O3)[C@H]21,inactive
13,CC(C)OC(=O)C(C(=O)OC(C)C)=C1SC=CS1,inactive
14,O=S(=O)(O)CCS,inactive
15,Cc1nnc(NS(=O)(=O)c2ccc(N)cc2)s1,inactive
16,CNC1CCCN(c2c(F)cc3c(=O)c(C(=O)O)cn(C4CC4)c3c2OC)C1 (configuration not stated),inactive
17,S=P(N1CC1)(N1CC1)N1CC1,inactive
18,COc1cc2c(Nc3ccc(Br)cc3F)ncnc2cc1OCC1CCN(C)CC1,3.55 µM (active)
19,N=C(N)c1ccc(OCCCCCOc2ccc(C(=N)N)cc2)cc1,1.12 µM (active)
20,CCCc1nc(C)c2c(=O)[nH]c(-c3cc(S(=O)(=O)N4CCN(CC)CC4)ccc3OCC)nn12,inactive
21,COc1cc([C@@H]2c3cc4c(cc3[C@H](O)[C@H]3COC(=O)[C@H]23)OCO4)cc(OC)c1OC,8.91 µM (active)
22,CC1=CC(=O)c2ccccc2C1=O,inactive
23,Nc1[nH]c(=O)ncc1F,inactive
24,Nc1nc(N)c2nc(CNc3ccc(C(=O)NC(CCC(=O)O)C(=O)O)cc3)cnc2n1 (configuration not stated),inactive
25,COC(=O)Nc1nc2ccc(C(=O)c3ccccc3)cc2[nH]1,inactive
26,Nc1nc(N)nc(-c2cc(Cl)ccc2Cl)n1,inactive
27,CC(C)(Sc1cc(C(C)(C)C)c(O)c(C(C)(C)C)c1)Sc1cc(C(C)(C)C)c(O)c(C(C)(C)C)c1,inactive
28,NCCCC(O)(P(=O)(O)O)P(=O)(O)O,inactive
29,COC(=O)Nc1nc2ccc(Sc3ccccc3)cc2[nH]1,inactive
30,CCc1cc(C(N)=S)ccn1,inactive
